Experiment [1] can be described thus: qHTS assay to test for compound auto fluorescence at 535 nm (green) in HEK293 cells (AID 720680).
The nature of experiment [2]: qHTS assay to test for compound auto fluorescence at 460 nm (blue) in HEK293 cell free culture (AID 720681). The procedure, abridged:
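Test compounds were pinned into cell-free culture medium (DMEM with 10% FBS) and fluorescence was read directly at Ex/Em 405/460 nm. Signals were expressed as fluorescence equivalents of triamterene, with DMSO vehicle as control.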

Experiment [3] in a line: qHTS assay to test for compound auto fluorescence at 590 nm (red) in HEK293 cell free culture (AID 720683). In short, it runs like this:
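Tox21 10K library compounds were pinned into cell-free DMEM with 10% FBS and fluorescence was read at excitation 540 nm. Activity is expressed as Rose Bengal sodium equivalency.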

Experiment [4] is described as follows: qHTS assay to test for compound auto fluorescence at 590 nm (red) in HepG2 cell free culture (AID 720684). In short, it runs like this:
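Red fluorescence (540 nm excitation, 590 nm emission) was measured after compound transfer into cell-free MEM supplemented with 10% FBS. Values are equivalencies against Rose Bengal sodium.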

Experiment [5] in a line: qHTS assay to test for compound auto fluorescence at 535 nm (green) in HepG2 cell free culture (AID 720686).
Experiment [6] can be described thus: qHTS assay to test for compound auto fluorescence at 535 nm (green) in HEK293 cell free culture (AID 720682). In short, it runs like this: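 Measurement is a direct plate read of green fluorescence (485 nm in, 535 nm out) after compound addition to serum-supplemented DMEM lacking cells, with fluorescein used to express intensities.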
Experiment [7] can be described thus: qHTS assay to test for compound auto fluorescence at 460 nm (blue) in HepG2 cells (AID 720687). Also: potency is read from the fitted curve at half-maximal effect. In short, it runs like this: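 Cells (2,000/well in MEM with 10% FBS) attached overnight at 37 C, then were exposed to compound or DMSO for 1 hr at 37 C, 5% CO2. Fluorescence read at Ex/Em 405/460 nm, expressed as triamterene-equivalent signal.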
Experiment [8] has as its target Glucocorticoid receptor (Homo sapiens) (UniProt P04150). The experiment is described as follows: qHTS assay to identify small molecule antagonists of the glucocorticoid receptor (GR) signaling pathway (AID 720692; active = well fitted inhibition curve with a large enough effect in the signal ratio in the repeat runs, not every such curve was filed as active; the % refers to the signal ratio; also: potency is read from the fitted curve at half-maximal effect). In short, it runs like this:
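Fluorescence from cleaved LiveBLAzer B/G FRET substrate reports GRE-driven beta-lactamase in HeLa cells; compounds are tested against 5 nM dexamethasone (final) over 18 h at 37 C, substrate incubation 2 h at room temperature.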

The nature of experiment [9]: qHTS assay to test for compound auto fluorescence at 460 nm (blue) in HepG2 cell free culture (AID 720685). In short, it runs like this:
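Compound (23 nL) or DMSO pinned into cell-free MEM with 10% FBS; blue fluorescence read at 405/460 nm excitation/emission, expressed as auto-fluorescence equivalency to triamterene.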

In experiment [10] the target is Glucocorticoid receptor (Homo sapiens) (UniProt P04150). Put plainly: qHTS assay to identify small molecule agonists of the glucocorticoid receptor (GR) signaling pathway (AID 720691; active = well fitted activation curve with a large enough effect in the signal ratio in the repeat runs, not every such curve was filed as active; the % refers to the signal ratio). The conditions noted are these: GR-bla HeLa, beta-lactamase reporter ratio, 18 h; activation: at 62.4 µM (top of the series). In short, it runs like this: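 Beta-lactamase reporter activity, read as fluorescence intensity, was measured in GR-bla HeLa cells exposed to compounds for 18 h at 37 C and then loaded with LiveBLAzer B/G FRET substrate for 2 h at room temperature.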

The results in this text go back to PubChem BioAssay (Tox21).

Values without a mark were called inactive. Results filed as inconclusive are left out. Active and inactive are the calls of the source. Unless noted, calls follow the shape of the dose curve; as a rule, active = well fitted curve in the direction sought with a large enough effect in the repeat runs; inconclusive = weak or mixed curves; inactive = flat fitted curve, though single readings scatter.
Tags tell the direction and shape of the fitted curve or compound fluorescence and quenching.

Glucocorticoid receptor (Homo sapiens), sequence (P04150 whole entry, looked up): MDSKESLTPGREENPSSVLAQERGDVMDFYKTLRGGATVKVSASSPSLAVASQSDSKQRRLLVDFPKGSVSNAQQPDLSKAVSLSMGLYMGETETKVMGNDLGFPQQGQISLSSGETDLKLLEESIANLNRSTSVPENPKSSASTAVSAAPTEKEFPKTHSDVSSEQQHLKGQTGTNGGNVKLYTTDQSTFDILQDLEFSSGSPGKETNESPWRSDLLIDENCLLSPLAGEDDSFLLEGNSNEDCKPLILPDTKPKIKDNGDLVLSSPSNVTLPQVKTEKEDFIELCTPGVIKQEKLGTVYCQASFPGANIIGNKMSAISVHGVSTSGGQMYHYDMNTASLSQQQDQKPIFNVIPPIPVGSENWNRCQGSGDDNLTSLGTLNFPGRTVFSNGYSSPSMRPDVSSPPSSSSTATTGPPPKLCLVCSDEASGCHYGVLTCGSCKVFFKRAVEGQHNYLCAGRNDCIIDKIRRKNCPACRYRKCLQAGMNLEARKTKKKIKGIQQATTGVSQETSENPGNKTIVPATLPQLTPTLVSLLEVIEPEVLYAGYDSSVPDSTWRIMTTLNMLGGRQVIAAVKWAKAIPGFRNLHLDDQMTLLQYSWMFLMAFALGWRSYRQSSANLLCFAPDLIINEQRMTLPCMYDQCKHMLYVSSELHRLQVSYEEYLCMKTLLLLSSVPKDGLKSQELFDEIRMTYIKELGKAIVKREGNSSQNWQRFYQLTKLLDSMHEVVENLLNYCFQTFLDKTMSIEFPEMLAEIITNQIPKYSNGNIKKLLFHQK

Consider `CCCCN(CCCC)c1ccc(C(=O)c2ccccc2C(=O)O)c(O)c1`, for which the outcome in experiment [1] was inactive. Moreover, the Potency entry in experiment [2], in [3], in experiment [4] and in experiment [5] was “inactive” in each case.

On to `CCc1cc(Cc2cc(CC)c(N)c(CC)c2)cc(CC)c1N`, for which the result in experiment [1] and in experiment [6] was inactive. Besides, the Potency entry in [2], in experiment [3], in experiment [4] and in [7] was “inactive” each time. The Potency in [8] is 43.6 µM (active).

On to `C=CC(=O)OCCn1c(=O)n(CCOC(=O)C=C)c(=O)n(CCOC(=O)C=C)c1=O`, for which the compound was classed as inactive in experiment [1]. Besides, the Potency entry in experiment [2], in experiment [3], in experiment [4], in [9], in [5] and in experiment [7] was “inactive” each time.

On to `Cc1[nH]nc2c1N=C(c1ccccc1Cl)c1cc([N+](=O)[O-])ccc1N2`, for which the compound was classed as inactive in [1]. Also, the Potency result in [2], in [3], in experiment [4], in experiment [9] and in experiment [5] was “inactive” in each case.

In the case of `CCCCCCCC[N+](CCCCCCCC)(CCCCCCCC)CCCCCCCC`, the Potency result in [2], in experiment [3], in experiment [4], in [9] and in [5] was “inactive” each time. Besides, the compound was called inactive in [6].

Consider `CC[C@H](c1ccc(O)cc1)[C@@H](CC)c1ccc(O)cc1`, for which, in experiment [1], the call was inactive. Also, the Potency result in [2], in [3], in experiment [4], in experiment [9], in [7] and in experiment [10] was “inactive” each time.

For `Oc1ccc(N=Nc2ccccc2)cc1`, the result in experiment [1] was inactive. Besides, the Potency entry in experiment [2], in experiment [3], in experiment [4], in experiment [9], in experiment [5] and in experiment [7] was “inactive” throughout.

For the compound `Cc1ccc2oc(CN(Cc3ccccc3)C(=O)Nc3c(F)cc(F)cc3F)c(-c3ccc(Cl)cc3)c2c1`, the outcome in [1] was inactive. Further, the Potency result in experiment [2], in experiment [3], in [4], in experiment [9], in experiment [7] and in experiment [10] was “inactive” throughout. Further, the Potency result in experiment [8] is “inactive”.

`CC(C)=CCOc1ccc(/C=C/C(=O)c2ccc(OCC=C(C)C)cc2OCC(=O)O)cc1`: in experiment [1], the compound was called inactive. The Potency entry in [2], in [3], in experiment [4], in experiment [9], in [5] and in experiment [10] was “inactive” each time. The Potency in [8] is 7.56 µM (active).

Regarding `On1ccccc1=S`, in [1], the call was inactive. Further, the Potency result in experiment [2], in experiment [3], in [4] and in experiment [10] was “inactive” in each case.

On to `[Cl][Bi]([Cl])([c]1ccccc1)([c]1ccccc1)[c]1ccccc1`, for which the compound was called inactive in experiment [1]. The Potency result in experiment [2], in experiment [3], in experiment [4], in [9] and in [5] was “inactive” in each case.

With `CCOc1ccc2nc3cc(N)ccc3c(N)c2c1`, the call in [1] and in experiment [6] was inactive. In addition, the Potency result in [3] and in experiment [4] was “inactive” in each case.

As for `Cn1cc(C(=O)[C@@H]2CCc3nc[nH]c3C2)c2ccccc21`, the outcome in [1] was inactive. The Potency result in [2], in [3], in [4], in experiment [9], in [5] and in experiment [7] was “inactive” throughout. Also, the Potency result in experiment [10] is “inactive”.

As for `COc1cc(-c2nc(NC(=O)c3cc4cc(C)cc(C)c4n3CC(=O)O)sc2CCC2CCCCC2)c(OC)cc1Cl`, the Potency entry in experiment [2], in experiment [3], in [4], in experiment [9] and in [5] was “inactive” in each case. Besides, the outcome in experiment [6] was inactive.

`CCCCCCCC[P+](CCCCCCCC)(CCCCCCCC)CCCCCCCC`: the outcome in experiment [1] was inactive. The Potency result in experiment [2], in [3], in experiment [4], in experiment [9], in experiment [5] and in experiment [7] was “inactive” each time.

For `CN1CCC(Nc2ncc3ncnc(Nc4ccc(F)c(Cl)c4)c3n2)CC1`, the call in [1] and in experiment [6] was inactive. In addition, the Potency result in [3] and in experiment [4] was “inactive” throughout. In experiment [7], the Potency was 12.6 µM [fluorescent] (active).

For `CCCCCCCCCCCCCC[P+](CCCC)(CCCC)CCCC` (tested in a mixture with another compound), in experiment [1], the result was inactive. In addition, the Potency entry in experiment [2], in experiment [3], in experiment [4], in experiment [9], in experiment [5] and in experiment [7] was “inactive” throughout.

Consider `C=C(C)C(=O)OCC(O)COc1ccc(C(C)(C)c2ccc(OCC(O)COC(=O)C(=C)C)cc2)cc1` (stereo unspecified), for which the compound was called inactive in experiment [1]. In addition, the Potency entry in [2], in experiment [3], in experiment [4], in experiment [9], in [5] and in experiment [7] was “inactive” each time.
